# Calls of active or inactive are those of the source.
# Columns and labels:
# [1] = small molecules captured by biotinylated probe aFSTL3 – biochemical, small-molecule microarray, fluorescence 635/667, stem cell growth factor project, primary screen (AID 1064); conditions: higher = more signal;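 note: measures binding of the biotinylated anti-FSTL3 antibody to printed compounds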
# [2] = binders from COS7 lysate, DM2A8 probe, primary screen, torsin A project, cell lysate, small-molecule microarray, fluorescence 635/667 (AID 1065); conditions: higher = more signal, COS7 lysate expressing mutant human TOR1A
# [3] = small molecules captured by biotinylated probe aFGF2 – biochemical, small-molecule microarray, fluorescence 635/667, stem cell growth factor project, primary screen (AID 1067); conditions: higher = more signal;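 note: measures binding of biotinylated aFGF2 protein to printed compounds on slides; z-score merges feature fluorescence and signal-to-noise across triplicate slides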
# [4] = small molecules captured by biotinylated probe aFGF10 – biochemical, small-molecule microarray, fluorescence 635/667, stem cell growth factor project, primary screen (AID 1071); conditions: higher = more signal;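 note: score merges 667 nm spot intensity and signal to noise from triplicate slides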
# [5] = molecular target: Neurogenic locus notch homolog protein 2 (Homo sapiens) (UniProt Q04721); experiment: small molecules binding Notch2 protein – biochemical, small-molecule microarray, 635 nm fluorescence, stem cell growth factors, primary screen (AID 1073); conditions: higher = more signal
# [6] = molecular target: Pro-neuregulin-1, membrane-bound isoform (Homo sapiens) (UniProt Q02297); experiment: small molecules binding neuregulin-1 protein – biochemical, small-molecule microarray, fluorescence 635/667, psychiatric disease protein project, primary screen (AID 1075); conditions: NRG1 binding, 635 nm fluorescence, higher = more signal;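 note: score combines 667 nm spot fluorescence with signal to noise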
# [7] = test system: Neuregulin-1 EGF-like domain; experiment: small molecules binding NRG1 EGF domain – biochemical, small-molecule microarray, 635 nm fluorescence, primary screen (AID 1081); conditions: higher = more signal;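 note: binding of the protein to compounds printed on small-molecule microarray slides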
# [8] = FRG1 expression reporter modulators in myotubes – cell-based, C2C12 myotubes, firefly/Renilla luciferase, luminescence, FRG1 inhibition for FSHD, primary screen (AID 1084); conditions: FRG1 promoter luciferase, higher = more signal, called active from +8 up or from −8 down
# [9] = small molecules captured by biotinylated probe aFST – biochemical, small-molecule microarray, fluorescence 635/667, stem cell growth factor project, primary screen (AID 1086); conditions: higher = more signal;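 note: score merges 667 nm fluorescence with signal-to-noise of each printed compound spot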
# [10] = binders of probe aHhip on microarray, primary screen, stem cell growth factor project, biochemical, small-molecule microarray, fluorescence 635/667 (AID 1087); conditions: higher = more signal;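 note: score merges spot fluorescence at 667nm with spot signal to noise ratio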
# [11] = test system: PRMT1 (protein arginine N-methyltransferase 1); experiment: small molecules binding arginine methyltransferase PRMT1 – biochemical, small-molecule microarray, 635 nm fluorescence, primary screen (AID 1088); conditions: higher = more signal;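 note: binding of Prmt1 protein to compounds spotted on small-molecule microarray slides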
# [12] = growth effects on S. cerevisiae YJM789 – YJM789 clinical isolate, OD600, 24 h, basal, primary screen (AID 1089); conditions: higher = more signal, called active from +8 up or from −8 down;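 note: growth of clinical yeast isolate S. cerevisiae YJM 789 seeded 1000 cells per well; test concentration not given here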
# [13] = S. pombe growth modifiers, basal conditions – strain 972, OD600, 24 h, no modulator, primary screen (AID 1090);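 note: basal condition with compound alone and no growth modifier present; test concentration not given here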; conditions: S. pombe 972 growth, higher = more signal, called active from +8 up or from −8 down
# [14] = budding yeast growth modifiers under rapamycin – strain BY4716, OD600, 96 h, primary screen (AID 1091); note: test concentration not given here; conditions: S. cerevisiae BY4716 + rapamycin, higher = more signal, called active from +8 up or from −8 down
# [15] = molecular target: Torsin-1A-interacting protein 2 (Homo sapiens) (UniProt Q8NFQ8); experiment: small molecules binding lysate-expressed LULL1 – cell lysate, human LULL1 lysate, 635/667 nm fluorescence, primary screen (AID 1092); conditions: small-molecule microarray, hLULL1 lysate binding, 635 nm fluorescence; higher = more signal;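 note: probe is lysate of COS7 cells overexpressing human LULL1; score merges per-feature 667 nm fluorescence with signal-to-noise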
# [16] = optical density change of DRC41 E. coli – strain DRC41, OD650, 24 h, E. coli filamentation project, primary screen (AID 1093);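 note: MC1000 strain lacking acrAB efflux and sulA so SOS filamentation is blocked; test concentration not given here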; conditions: E. coli DRC41 growth, higher = more signal, called active from +8 up or from −8 down
# [17] = probe aLefty2 binding to arrayed compounds – biochemical, biotinylated probe, 635/667 nm fluorescence, primary screen (AID 1094); conditions: small-molecule microarray, higher = more signal;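 note: score merges spot fluorescence near 667 nm with spot signal-to-noise ratio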
# [18] = test system: Noggin (protein binding on small-molecule microarray); experiment: small molecules binding Noggin protein – biochemical, 635/667 nm fluorescence, primary screen (AID 1095); conditions: 635 nm fluorescence, higher = more signal;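 note: score merges 667 nm feature fluorescence with signal to noise over triplicate slides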
# [19] = molecular target: Neurogenic locus notch homolog protein 3 (Homo sapiens) (UniProt Q9UM47); experiment: small molecules binding NOTCH3 protein – biochemical, 635/667 nm fluorescence, primary screen (AID 1096); conditions: small-molecule microarray, 635 nm fluorescence, higher = more signal
# [20] = probe aEGFR binding to arrayed compounds – biochemical, biotinylated probe, 635/667 nm fluorescence, primary screen (AID 1097); conditions: small-molecule microarray, higher = more signal;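 note: probe is a biotinylated anti-EGFR antibody binding compounds printed on slides; score combines fluorescence near 667 nm and signal to noise of each spot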
# Neurogenic locus notch homolog protein 3 (Homo sapiens), sequence (Q9UM47 whole entry, looked up): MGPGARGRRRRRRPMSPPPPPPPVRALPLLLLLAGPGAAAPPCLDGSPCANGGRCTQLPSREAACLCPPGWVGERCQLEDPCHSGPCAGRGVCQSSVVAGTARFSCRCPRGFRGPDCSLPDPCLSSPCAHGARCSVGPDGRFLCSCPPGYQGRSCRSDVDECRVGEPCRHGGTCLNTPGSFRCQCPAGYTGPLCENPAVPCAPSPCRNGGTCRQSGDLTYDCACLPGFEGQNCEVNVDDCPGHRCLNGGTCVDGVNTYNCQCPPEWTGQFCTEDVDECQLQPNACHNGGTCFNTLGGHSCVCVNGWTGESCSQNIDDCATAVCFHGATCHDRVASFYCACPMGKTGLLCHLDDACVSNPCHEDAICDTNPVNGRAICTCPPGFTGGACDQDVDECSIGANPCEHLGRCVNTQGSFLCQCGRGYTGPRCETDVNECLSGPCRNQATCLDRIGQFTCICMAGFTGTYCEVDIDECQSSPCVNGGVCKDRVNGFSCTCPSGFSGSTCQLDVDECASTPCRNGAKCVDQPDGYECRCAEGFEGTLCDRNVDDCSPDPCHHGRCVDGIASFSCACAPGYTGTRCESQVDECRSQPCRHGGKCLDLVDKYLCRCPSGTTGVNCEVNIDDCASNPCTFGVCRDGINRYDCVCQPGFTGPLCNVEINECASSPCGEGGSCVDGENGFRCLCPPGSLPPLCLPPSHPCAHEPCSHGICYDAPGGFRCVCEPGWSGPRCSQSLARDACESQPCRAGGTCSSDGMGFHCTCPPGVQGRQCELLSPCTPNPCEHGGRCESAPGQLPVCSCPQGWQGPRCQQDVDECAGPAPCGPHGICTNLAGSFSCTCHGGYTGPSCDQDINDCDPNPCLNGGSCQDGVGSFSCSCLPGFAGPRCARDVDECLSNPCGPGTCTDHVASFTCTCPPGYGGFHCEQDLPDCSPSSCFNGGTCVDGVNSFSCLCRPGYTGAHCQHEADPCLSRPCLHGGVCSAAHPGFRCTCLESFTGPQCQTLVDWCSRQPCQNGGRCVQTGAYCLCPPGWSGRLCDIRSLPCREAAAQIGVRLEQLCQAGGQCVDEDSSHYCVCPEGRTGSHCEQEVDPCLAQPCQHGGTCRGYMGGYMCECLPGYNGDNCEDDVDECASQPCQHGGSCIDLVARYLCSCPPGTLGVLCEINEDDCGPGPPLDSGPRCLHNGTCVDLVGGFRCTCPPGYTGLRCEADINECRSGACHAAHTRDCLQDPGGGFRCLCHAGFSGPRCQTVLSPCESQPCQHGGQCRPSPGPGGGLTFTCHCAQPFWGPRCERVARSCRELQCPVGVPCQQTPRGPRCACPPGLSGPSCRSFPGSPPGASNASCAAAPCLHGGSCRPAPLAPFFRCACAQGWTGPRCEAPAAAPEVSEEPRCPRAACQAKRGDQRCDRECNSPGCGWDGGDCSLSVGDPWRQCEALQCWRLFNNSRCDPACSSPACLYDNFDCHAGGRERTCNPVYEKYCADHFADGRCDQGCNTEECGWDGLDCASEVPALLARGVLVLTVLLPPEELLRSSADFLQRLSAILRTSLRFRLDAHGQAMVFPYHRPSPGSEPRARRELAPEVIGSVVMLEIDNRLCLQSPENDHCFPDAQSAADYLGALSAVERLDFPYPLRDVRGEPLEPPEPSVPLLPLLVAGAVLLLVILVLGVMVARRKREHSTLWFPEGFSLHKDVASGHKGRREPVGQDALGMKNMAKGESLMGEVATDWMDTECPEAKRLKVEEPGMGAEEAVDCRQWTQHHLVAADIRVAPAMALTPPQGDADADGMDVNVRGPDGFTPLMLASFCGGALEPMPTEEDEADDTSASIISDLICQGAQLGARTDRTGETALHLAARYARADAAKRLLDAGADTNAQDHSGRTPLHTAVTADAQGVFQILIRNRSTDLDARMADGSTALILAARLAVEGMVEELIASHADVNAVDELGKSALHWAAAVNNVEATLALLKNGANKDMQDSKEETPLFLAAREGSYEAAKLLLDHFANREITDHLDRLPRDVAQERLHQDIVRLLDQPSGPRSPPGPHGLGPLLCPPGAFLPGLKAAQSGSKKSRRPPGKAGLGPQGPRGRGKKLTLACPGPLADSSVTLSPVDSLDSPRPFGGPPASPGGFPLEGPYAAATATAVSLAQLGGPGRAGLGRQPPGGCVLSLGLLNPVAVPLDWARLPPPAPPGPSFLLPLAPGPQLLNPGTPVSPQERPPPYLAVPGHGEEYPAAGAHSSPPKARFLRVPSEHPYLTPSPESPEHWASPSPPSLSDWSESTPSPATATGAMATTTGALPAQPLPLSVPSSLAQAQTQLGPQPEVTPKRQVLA
# Neurogenic locus notch homolog protein 2 (Homo sapiens), sequence (Q04721 whole entry, looked up, canonical isoform): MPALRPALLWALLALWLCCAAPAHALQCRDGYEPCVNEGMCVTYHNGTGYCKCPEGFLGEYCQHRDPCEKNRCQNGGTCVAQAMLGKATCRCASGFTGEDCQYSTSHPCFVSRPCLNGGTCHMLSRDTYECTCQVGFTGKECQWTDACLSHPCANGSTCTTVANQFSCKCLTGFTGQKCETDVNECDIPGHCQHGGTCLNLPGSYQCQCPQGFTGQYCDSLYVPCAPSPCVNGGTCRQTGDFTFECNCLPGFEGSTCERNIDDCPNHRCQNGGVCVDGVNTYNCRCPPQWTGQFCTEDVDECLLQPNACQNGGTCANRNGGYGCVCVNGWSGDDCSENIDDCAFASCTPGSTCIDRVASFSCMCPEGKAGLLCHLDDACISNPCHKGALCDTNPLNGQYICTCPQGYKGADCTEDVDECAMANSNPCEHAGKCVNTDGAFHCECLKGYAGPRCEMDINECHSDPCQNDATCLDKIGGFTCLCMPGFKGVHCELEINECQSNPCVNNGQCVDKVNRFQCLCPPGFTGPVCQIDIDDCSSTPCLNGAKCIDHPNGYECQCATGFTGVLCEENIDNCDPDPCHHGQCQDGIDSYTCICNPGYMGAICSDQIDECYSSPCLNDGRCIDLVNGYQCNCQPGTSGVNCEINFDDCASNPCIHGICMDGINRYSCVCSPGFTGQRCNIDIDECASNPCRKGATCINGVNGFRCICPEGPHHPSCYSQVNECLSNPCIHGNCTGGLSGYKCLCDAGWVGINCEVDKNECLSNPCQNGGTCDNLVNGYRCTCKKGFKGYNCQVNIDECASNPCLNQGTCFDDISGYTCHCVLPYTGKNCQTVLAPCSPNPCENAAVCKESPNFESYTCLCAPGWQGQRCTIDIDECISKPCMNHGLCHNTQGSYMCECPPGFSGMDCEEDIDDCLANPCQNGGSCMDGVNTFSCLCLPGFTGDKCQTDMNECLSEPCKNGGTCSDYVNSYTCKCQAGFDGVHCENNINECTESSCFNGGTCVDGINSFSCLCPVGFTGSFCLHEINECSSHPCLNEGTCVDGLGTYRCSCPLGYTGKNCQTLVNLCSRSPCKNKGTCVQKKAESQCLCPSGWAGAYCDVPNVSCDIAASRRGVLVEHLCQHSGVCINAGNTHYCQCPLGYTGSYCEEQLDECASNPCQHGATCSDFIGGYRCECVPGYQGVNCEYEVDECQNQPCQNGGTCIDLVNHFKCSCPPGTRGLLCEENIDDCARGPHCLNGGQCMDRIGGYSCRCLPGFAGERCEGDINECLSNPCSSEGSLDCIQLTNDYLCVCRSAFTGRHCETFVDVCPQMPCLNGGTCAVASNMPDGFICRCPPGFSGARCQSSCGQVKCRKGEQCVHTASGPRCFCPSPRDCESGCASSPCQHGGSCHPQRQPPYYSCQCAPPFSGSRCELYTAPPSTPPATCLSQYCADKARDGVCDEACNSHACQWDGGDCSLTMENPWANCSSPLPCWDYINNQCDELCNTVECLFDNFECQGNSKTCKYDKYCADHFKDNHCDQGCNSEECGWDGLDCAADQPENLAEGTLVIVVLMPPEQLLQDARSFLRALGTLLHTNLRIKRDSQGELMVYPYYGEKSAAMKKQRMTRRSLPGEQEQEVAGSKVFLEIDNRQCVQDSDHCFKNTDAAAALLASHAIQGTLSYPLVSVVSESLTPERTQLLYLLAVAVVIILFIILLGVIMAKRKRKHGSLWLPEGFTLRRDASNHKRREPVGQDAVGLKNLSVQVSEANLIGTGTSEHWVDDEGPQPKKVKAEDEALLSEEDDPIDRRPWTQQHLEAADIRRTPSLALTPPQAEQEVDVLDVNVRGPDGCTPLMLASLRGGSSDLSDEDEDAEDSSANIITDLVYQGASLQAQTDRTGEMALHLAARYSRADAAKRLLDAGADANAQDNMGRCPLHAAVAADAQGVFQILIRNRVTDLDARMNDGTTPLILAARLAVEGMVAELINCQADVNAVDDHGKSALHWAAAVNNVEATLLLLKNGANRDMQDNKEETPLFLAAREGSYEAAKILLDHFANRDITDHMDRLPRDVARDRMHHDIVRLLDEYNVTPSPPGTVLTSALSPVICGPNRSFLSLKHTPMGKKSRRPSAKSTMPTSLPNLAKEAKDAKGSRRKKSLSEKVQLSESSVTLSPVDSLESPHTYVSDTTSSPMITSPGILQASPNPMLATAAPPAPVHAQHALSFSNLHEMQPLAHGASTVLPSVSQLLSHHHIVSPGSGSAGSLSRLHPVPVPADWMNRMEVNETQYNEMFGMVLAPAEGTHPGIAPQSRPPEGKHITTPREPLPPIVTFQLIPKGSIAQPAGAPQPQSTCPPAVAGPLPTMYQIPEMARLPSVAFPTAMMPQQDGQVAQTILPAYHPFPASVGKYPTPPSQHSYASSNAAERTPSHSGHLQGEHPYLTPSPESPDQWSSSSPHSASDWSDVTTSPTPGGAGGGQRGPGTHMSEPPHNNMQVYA
SMILES,composite z-score [1],composite z-score [2],composite z-score [3],composite z-score [4],composite z-score [5],composite z-score [6],composite z-score [7],z-score [8],composite z-score [9],composite z-score [10],composite z-score [11],z-score [12],z-score [13],z-score [14],composite z-score [15],z-score [16],composite z-score [17],composite z-score [18],composite z-score [19],composite z-score [20]
[N-]=[N+]=NCc1ccccc1C[C@@]1(C(=O)O)N=C(c2ccc(OCCCO)cc2)O[C@@H]1c1ccccc1,0.673,-0.231,-0.134,-0.927,-0.0526,1.86,0.754,-1.08 (inactive),0.0724,-0.226,0.244,-0.921 (inactive),-1.23 (inactive),-1.22 (inactive),2.45,0.41 (inactive),0.0424,-0.811,-0.364,-0.221
NCCCCCCNC(=O)[C@@H]1C[C@@H]2C(=O)N[C@@H](Cc3ccccc3)C(=O)N2[C@@H]1c1ccc(O)cc1,1.38,0.757,-0.0715,-0.113,0.179,1.25,1.33,0.611 (inactive),0.422,-0.265,0.914,-0.507 (inactive),-1.11 (inactive),-0.373 (inactive),1.36,0.792 (inactive),0.635,0.561,0.164,-0.063
COCCCN1C(=O)[C@@]2(Cc3ccccc31)c1ccccc1C(=O)N(Cc1ccccc1Cl)[C@H]2c1ccc(CO)cc1,0.218,-0.272,-0.201,-0.273,-0.773,-0.592,-0.983,0.448 (inactive),0.009,0.0274,0.952,-0.403 (inactive),-1.49 (inactive),-1.46 (inactive),1.22,2.9 (inactive),-0.226,-1.07,-0.435,-0.0304
CCOC(=O)C[C@H]1[C@H](OC(=O)c2cc3ccccc3oc2=O)[C@@H](NC(=O)c2ccccc2)c2cc(OCCCO)ccc2N1C(=O)Cc1ccc(OC)cc1,-0.297,0.682,-0.038,0.575,0.81,0.147,-0.1,-0.265 (inactive),0.514,0.0302,-0.0867,-0.196 (inactive),-1.08 (inactive),-0.846 (inactive),0.239,2.9 (inactive),-0.0069,0.908,0.665,-0.113
C=C(COC)/C(=C/C[C@H](OC(C)=O)c1ccc(CO)o1)c1cnc2ccccc2c1,-0.17,1.29,-0.0316,0.665,1.4,0.64,1.01,-0.524 (inactive),0.314,-0.0024,1.41,-0.342 (inactive),-0.897 (inactive),-1.06 (inactive),2.48,1.15 (inactive),-0.0208,1.55,1.04,-0.0616
O=C1c2ccccc2C(=O)c2cc([C@H]3Oc4ccccc4S(=O)(=O)N4CCC[C@@H]34)ccc21,0.238,-0.845,-0.128,-0.639,-1.09,-0.926,-1.64,-0.933 (inactive),-0.167,-0.353,-1.02,-1.31 (inactive),-1.33 (inactive),-0.462 (inactive),-0.629,2.81 (inactive),-0.276,-0.566,-0.259,-0.196
CC(=O)OC(C/C=C\B1OC(C)(C)C(C)(C)O1)c1ccccc1 (stereo not given),0.696,0.0193,-0.038,-1.06,-0.542,-0.451,-0.679,-1.52 (inactive),-0.0273,-0.353,-0.0413,-2.82 (inactive),-4.32 (inactive),-3.49 (inactive),-0.126,-3.15 (inactive),-0.0231,-0.502,-0.761,-0.268
CO[C@H]1O[C@H](CO)[C@@H](OC(=O)CCc2ccccc2)[C@@H]2OC(=O)[C@H](Cc3ccccc3)C/C=C/C[C@@H](Cc3ccccc3)C(=O)O[C@@H]12,-0.0198,-0.106,-0.134,-0.357,-0.512,0.92,1.14,-1.51 (inactive),-0.306,-0.337,0.696,-0.696 (inactive),-2.18 (inactive),11.3 (active),1.4,1.98 (inactive),-0.0905,-0.748,-0.033,-0.347
O=C(NC1CC1)[C@@H]1c2ccccc2C(=O)N(Cc2ccccc2C(F)(F)F)[C@H]1c1ccc(CO)cc1,-0.432,0.436,-0.116,0.39,0.693,0.988,1.26,-1.64 (inactive),0.336,-0.226,1.57,-0.541 (inactive),-1.77 (inactive),-0.731 (inactive),2.27,1 (inactive),-0.15,0.458,1.13,-0.039
C=CCNC(=O)[C@@H]1[C@H]2C(=O)O[C@H](c3ccccc3)[C@H](c3ccccc3)N2[C@H](c2ccc(O)cc2)[C@@]12C(=O)N(C(=O)OCCOC)c1ccc(C#Cc3ccc(OC)cc3)cc12,-0.828,0.974,-0.0761,0.856,1.34,1.41,1.16,-0.374 (inactive),0.316,-0.0994,1.55,0.342 (inactive),0.1 (inactive),2.6 (inactive),2.08,2.2 (inactive),-0.111,0.605,1.12,-0.0674
